Measurements reported in the supplement of paper PMC10849652.
Of roughly 7,900 targets only a part is listed; those with a hit were picked by preference. About 0.6% of all pairs of compound and target were hits. A number with no mark means an inactive call.

Columns and labels:
Assay in all cases: log2 fold change, soluble protein after heating vs DMSO (PISA); higher = thermal stabilisation; K562 cells, 10 uM, 30 min; active = over 0.2 and 3.5 SD of the protein, either way, in both replicates (recomputed)
saracatinib = compound: CN1CCN(CCOc2cc(OC3CCOCC3)c3c(Nc4c(Cl)ccc5c4OCO5)ncnc3c2)CC1 [saracatinib]
Procedure, shortened: (§1)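 K562 cells (2×10^6 cells/mL) were treated with 10 μM compound for 30 min, and aliquots were heated for 3 min over 48°C-58°C. Pooled aliquots were extracted in PBS with 0.5% NP-40 at 4°C, and the supernatant after 21,000xg for 90 min was measured by TMTpro 16plex LC-MS/MS with channel sums equalised. Reported thermal stability, relative to control samples and from duplicates, is a log2 fold change.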

sotrastaurin = compound: CN1CCN(c2nc(C3=C(c4c[nH]c5ccccc45)C(=O)NC3=O)c3ccccc3n2)CC1 [sotrastaurin]
Procedure, shortened: as §1

alvocidib = compound: CN1CC[C@H](c2c(O)cc(O)c3c(=O)cc(-c4ccccc4Cl)oc23)[C@H](O)C1 [alvocidib]
Procedure, shortened: as §1

Tubastatin A = compound: CN1CCc2c(c3ccccc3n2Cc2ccc(C(=O)NO)cc2)C1 [Tubastatin A]
Procedure, shortened: as §1

[1] = compound: CNC(=O)C1=CC=CC=C1NC2=NC(=NC=C2Cl)NC3=C(C=C(C=C3)N4CCOCC4)OC
Procedure, shortened: as §1

defactinib = compound: CNC(=O)c1ccc(Nc2ncc(C(F)(F)F)c(NCc3nccnc3N(C)S(C)(=O)=O)n2)cc1 [defactinib]
Procedure, shortened: as §1

rucaparib = compound: CNCc1ccc(-c2[nH]c3cc(F)cc4c3c2CCNC4=O)cc1 [rucaparib]
Procedure, shortened: as §1

[2] = compound: CNc1nc(-c2ccc3c(N)n[nH]c3c2)cc(N2C[C@@H](C(=O)NC3CCCCC3)CC[C@H]2C)n1
Procedure, shortened: as §1

encorafenib = compound: COC(=O)N[C@@H](C)CNc1nccc(-c2cn(C(C)C)nc2-c2cc(Cl)cc(NS(C)(=O)=O)c2F)n1 [encorafenib]
Procedure, shortened: as §1

[3] = compound: COC(=O)[C@H](CCSC)NC(=O)C1=C(C=C(C=C1)NC[C@H](CS)N)C2=CC=CC=C2
Procedure, shortened: as §1

[4] = compound: COC1=CC=C(C=C1)CN2C=CC3=C2C=C(C=C3)C(=O)NO
Procedure, shortened: as §1

filanesib = compound: CON(C)C(=O)N1N=C(c2cc(F)ccc2F)S[C@@]1(CCCN)c1ccccc1 [filanesib]
Procedure, shortened: as §1

zotarolimus = compound: CO[C@H]1C[C@@H]2CC[C@@H](C)[C@@](O)(O2)C(=O)C(=O)N2CCCC[C@H]2C(=O)O[C@H]([C@H](C)C[C@@H]2CC[C@H](n3cnnn3)[C@H](OC)C2)CC(=O)[C@H](C)/C=C(\C)[C@@H](O)[C@@H](OC)C(=O)[C@H](C)C[C@H](C)/C=C/C=C/C=C/1C [zotarolimus]
Procedure, shortened: as §1

idasanutlin = compound: COc1cc(C(=O)O)ccc1NC(=O)[C@@H]1N[C@@H](CC(C)(C)C)[C@](C#N)(c2ccc(Cl)cc2F)[C@H]1c1cccc(Cl)c1F [idasanutlin]
Procedure, shortened: as §1

alisertib = compound: COc1cc(Nc2ncc3c(n2)-c2ccc(Cl)cc2C(c2c(F)cccc2OC)=NC3)ccc1C(=O)O [alisertib]
Procedure, shortened: as §1

[5] = compound: COc1cc2nc(-c3cc(F)ccc3O)nc(N[C@@H]3CNC[C@H]3C(C)(C)O)c2cc1OC
Procedure, shortened: as §1

gefitinib = compound: COc1cc2ncnc(Nc3ccc(F)c(Cl)c3)c2cc1OCCCN1CCOCC1 [gefitinib]
Procedure, shortened: as §1

[6] = compound: COc1cccc2cc(-c3nc([C@H]4CC[C@H](C(=O)O)CC4)n4ncnc(N)c34)[nH]c12
Procedure, shortened: as §1

lapatinib = compound: CS(=O)(=O)CCNCc1ccc(-c2ccc3ncnc(Nc4ccc(OCc5cccc(F)c5)c(Cl)c4)c3c2)o1 [lapatinib]
Procedure, shortened: as §1

pictilisib = compound: CS(=O)(=O)N1CCN(Cc2cc3nc(-c4cccc5[nH]ncc45)nc(N4CCOCC4)c3s2)CC1 [pictilisib]
Procedure, shortened: as §1

UniProt O75607, sequence (O75607 whole entry, looked up): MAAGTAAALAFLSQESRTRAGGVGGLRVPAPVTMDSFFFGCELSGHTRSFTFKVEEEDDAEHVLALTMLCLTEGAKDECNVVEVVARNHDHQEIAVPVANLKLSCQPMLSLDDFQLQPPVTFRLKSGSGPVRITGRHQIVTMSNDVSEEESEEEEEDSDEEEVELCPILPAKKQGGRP
UniProt Q9BPX3, sequence (Q9BPX3 whole entry, looked up): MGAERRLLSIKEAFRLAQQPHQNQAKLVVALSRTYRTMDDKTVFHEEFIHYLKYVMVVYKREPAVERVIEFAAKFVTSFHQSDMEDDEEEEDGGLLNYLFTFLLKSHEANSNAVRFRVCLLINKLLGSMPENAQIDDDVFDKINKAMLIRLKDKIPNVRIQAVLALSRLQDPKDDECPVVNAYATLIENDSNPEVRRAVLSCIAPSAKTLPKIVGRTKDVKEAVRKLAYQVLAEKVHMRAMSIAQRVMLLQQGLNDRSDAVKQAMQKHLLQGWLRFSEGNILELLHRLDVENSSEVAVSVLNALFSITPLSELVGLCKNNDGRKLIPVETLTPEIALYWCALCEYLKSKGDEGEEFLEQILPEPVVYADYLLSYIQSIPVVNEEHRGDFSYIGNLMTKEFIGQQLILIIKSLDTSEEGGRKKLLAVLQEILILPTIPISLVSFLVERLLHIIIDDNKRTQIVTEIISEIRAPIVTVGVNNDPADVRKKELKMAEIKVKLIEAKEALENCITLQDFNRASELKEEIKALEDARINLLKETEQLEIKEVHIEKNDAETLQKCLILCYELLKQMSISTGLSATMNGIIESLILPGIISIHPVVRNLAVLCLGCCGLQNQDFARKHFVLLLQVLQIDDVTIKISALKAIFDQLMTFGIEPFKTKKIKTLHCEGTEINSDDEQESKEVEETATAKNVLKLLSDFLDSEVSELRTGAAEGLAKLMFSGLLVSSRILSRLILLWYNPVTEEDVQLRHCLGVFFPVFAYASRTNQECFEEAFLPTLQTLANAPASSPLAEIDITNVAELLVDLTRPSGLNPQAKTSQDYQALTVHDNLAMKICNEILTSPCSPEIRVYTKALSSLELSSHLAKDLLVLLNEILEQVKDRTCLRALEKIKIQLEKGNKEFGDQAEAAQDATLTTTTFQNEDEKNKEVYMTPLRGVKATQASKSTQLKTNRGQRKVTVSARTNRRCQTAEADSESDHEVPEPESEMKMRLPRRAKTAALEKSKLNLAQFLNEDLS
UniProt P56556, sequence (P56556 whole entry, looked up): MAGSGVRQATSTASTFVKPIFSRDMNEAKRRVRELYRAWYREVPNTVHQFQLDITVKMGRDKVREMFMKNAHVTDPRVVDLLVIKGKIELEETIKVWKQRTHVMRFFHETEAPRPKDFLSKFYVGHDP
UniProt O60313, sequence (O60313 whole entry, looked up): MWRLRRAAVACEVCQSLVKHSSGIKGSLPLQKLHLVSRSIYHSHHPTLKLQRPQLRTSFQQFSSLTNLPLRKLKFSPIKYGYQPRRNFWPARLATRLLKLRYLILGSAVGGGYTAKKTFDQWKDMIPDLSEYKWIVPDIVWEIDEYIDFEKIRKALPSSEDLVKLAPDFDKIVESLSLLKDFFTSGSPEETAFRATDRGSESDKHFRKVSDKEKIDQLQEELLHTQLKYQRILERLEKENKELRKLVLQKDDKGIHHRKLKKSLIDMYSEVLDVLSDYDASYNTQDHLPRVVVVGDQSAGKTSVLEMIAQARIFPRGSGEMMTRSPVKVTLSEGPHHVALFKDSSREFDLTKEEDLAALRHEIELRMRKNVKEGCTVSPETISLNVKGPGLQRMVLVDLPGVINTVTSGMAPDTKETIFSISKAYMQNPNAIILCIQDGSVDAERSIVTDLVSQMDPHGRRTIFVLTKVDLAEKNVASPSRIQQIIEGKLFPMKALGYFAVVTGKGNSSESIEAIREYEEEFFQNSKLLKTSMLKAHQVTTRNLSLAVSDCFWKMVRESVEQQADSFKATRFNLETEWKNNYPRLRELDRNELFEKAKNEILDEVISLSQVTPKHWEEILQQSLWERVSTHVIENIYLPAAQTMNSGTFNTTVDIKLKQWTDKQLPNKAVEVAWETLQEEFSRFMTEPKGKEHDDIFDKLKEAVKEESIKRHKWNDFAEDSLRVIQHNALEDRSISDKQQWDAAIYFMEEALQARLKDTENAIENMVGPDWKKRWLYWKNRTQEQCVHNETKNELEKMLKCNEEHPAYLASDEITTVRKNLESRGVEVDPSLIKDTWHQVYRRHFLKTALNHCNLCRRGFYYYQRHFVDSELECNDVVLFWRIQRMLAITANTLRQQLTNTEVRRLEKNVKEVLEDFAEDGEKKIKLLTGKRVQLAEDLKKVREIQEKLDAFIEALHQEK
UniProt Q330K2, sequence (Q330K2 whole entry, looked up): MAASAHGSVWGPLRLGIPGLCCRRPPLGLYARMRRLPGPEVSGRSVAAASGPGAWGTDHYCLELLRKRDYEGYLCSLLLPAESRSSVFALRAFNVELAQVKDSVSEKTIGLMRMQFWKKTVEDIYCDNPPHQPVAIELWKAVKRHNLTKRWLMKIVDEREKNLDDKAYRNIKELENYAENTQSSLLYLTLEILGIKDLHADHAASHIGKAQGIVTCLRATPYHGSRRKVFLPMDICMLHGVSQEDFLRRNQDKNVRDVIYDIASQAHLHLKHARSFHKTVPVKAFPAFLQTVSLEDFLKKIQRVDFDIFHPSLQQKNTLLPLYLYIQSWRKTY
UniProt Q13469, sequence (Q13469 whole entry, looked up): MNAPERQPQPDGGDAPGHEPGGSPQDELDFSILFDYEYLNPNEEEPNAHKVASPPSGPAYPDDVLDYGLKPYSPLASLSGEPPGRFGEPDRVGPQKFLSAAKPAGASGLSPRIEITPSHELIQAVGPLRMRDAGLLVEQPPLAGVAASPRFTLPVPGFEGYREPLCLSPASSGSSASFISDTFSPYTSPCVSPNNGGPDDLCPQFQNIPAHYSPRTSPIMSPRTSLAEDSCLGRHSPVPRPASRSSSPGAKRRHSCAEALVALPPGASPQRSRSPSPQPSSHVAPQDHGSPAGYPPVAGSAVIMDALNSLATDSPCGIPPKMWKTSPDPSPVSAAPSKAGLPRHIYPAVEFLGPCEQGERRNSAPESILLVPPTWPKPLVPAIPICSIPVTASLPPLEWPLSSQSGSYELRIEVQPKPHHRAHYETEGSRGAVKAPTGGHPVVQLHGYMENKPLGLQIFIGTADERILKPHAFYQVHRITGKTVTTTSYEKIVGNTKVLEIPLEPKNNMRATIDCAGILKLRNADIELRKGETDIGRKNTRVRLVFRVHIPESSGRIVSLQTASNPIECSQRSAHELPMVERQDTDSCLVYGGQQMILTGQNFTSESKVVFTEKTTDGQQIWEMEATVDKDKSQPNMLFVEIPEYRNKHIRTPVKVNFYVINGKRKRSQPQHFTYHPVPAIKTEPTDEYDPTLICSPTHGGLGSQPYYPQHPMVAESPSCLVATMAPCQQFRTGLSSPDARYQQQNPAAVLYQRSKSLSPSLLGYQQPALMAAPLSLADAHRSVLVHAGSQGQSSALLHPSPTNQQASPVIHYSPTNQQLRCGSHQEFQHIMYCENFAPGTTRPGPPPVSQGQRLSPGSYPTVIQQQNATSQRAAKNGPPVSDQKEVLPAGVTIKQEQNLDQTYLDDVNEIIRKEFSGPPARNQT
UniProt P49914, sequence (P49914 whole entry, looked up): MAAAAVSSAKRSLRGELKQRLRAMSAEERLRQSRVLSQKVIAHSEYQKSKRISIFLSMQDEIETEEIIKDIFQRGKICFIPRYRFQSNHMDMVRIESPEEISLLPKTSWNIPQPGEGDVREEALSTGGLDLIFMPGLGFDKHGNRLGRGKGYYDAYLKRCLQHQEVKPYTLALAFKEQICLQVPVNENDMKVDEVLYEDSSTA
UniProt Q15003, sequence (Q15003 whole entry, looked up): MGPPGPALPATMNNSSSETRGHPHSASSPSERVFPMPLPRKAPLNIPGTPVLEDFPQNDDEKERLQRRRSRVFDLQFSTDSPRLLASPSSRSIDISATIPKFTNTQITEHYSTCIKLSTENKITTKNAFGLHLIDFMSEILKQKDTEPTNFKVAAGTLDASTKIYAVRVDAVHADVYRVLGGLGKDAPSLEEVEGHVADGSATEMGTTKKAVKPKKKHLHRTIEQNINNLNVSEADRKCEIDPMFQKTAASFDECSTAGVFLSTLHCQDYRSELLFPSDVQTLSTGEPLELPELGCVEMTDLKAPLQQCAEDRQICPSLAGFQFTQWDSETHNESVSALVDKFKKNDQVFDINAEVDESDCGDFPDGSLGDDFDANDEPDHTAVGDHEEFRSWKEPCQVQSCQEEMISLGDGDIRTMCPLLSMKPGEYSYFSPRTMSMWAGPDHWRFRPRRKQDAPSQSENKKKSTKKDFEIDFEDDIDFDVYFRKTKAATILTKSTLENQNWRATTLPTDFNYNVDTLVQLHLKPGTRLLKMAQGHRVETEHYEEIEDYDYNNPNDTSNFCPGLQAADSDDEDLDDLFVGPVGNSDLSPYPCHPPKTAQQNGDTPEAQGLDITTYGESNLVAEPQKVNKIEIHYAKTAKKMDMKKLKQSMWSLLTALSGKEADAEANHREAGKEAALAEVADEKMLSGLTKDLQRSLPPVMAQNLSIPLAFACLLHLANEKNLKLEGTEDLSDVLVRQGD
UniProt P04181, sequence (P04181 whole entry, looked up): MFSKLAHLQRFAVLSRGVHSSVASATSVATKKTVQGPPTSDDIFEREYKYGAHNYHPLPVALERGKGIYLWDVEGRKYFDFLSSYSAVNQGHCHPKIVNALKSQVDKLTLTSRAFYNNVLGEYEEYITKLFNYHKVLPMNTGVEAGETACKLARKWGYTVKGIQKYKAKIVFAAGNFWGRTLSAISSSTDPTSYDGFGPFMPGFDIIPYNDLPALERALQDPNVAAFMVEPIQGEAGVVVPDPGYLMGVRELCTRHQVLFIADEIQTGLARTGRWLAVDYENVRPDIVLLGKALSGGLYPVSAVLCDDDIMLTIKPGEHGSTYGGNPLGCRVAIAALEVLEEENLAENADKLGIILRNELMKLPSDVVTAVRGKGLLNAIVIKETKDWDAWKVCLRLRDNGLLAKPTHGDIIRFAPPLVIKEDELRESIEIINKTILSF

Row | Target | log2 fold change (saracatinib) | log2 fold change (sotrastaurin) | log2 fold change (alvocidib) | log2 fold change (Tubastatin A) | log2 fold change [1] | log2 fold change (defactinib) | log2 fold change (rucaparib) | log2 fold change [2] | log2 fold change (encorafenib) | log2 fold change [3] | log2 fold change [4] | log2 fold change (filanesib) | log2 fold change (zotarolimus) | log2 fold change (idasanutlin) | log2 fold change (alisertib) | log2 fold change [5] | log2 fold change (gefitinib) | log2 fold change [6] | log2 fold change (lapatinib) | log2 fold change (pictilisib)
1 | NQO1 (UniProt P15559) | -0.076 | -0.002 | -0.108 | 0.027 | 0.161 | -0.038 | -0.077 | -0.008 | 0.005 | -0.022 | 0.062 | -0.053 | 0.069 | -0.085 | -0.094 | 0.011 | -0.006 | 0.001 | -0.017 | -0.006
2 | MRPS15 (UniProt P82914) | -0.134 | -0.079 | -0.057 | 0.039 | -0.07 | 0.035 | 0.084 | 0.115 | 0.039 | -0.01 | 0.041 | 0.145 | 0.095 | -0.265 | -0.024 | 0.016 | -0.054 | 0.024 | 0.08 | -0.13
3 | NA, A0A096LPI6 | 0.05 | 0.017 | -0.02 | -0.037 | 0.005 | 0 | 0.007 | -0.055 | -0.009 | 0.019 | 0.008 | -0.044 | 0.019 | -0.014 | -0.034 | -0.123 | 0.018 | 0.074 | 0.029 | -0.02
4 | MTHFS (UniProt P49914) | -0.023 | -0.017 | -0.078 | 0.043 | 0.065 | -0.053 | 0.013 | -0.004 | 0.007 | 0.014 | 0.032 | -0.023 | -0.02 | -0.006 | -0.065 | 0.041 | 0.053 | 0.052 | 0.028 | 0.016
5 | OAT (UniProt P04181) | -0.002 | -0.016 | -0.125 | 0.013 | 0.084 | -0.058 | -0.047 | -0.04 | -0.061 | 0.024 | -0.028 | -0.183 | 0.03 | -0.054 | -0.025 | -0.095 | 0.011 | 0.004 | -0.076 | 0.12
6 | NCAPH (UniProt Q15003) | 0.001 | -0.15 | -0.016 | 0.04 | 0.024 | -0.119 | 0.074 | 0.009 | 0.057 | -0.039 | -0.03 | 0.018 | 0.024 | -0.046 | 0.016 | 0.092 | 0 | -0.065 | -0.021 | 0.062
7 | OSBP (UniProt P22059) | -0.051 | -0.147 | -0.028 | 0.037 | 0.062 | -0.066 | -0.11 | 0.062 | -0.006 | -0.001 | -0.018 | 0.009 | 0.007 | -0.019 | -0.046 | 0.086 | 0.019 | -0.009 | 0 | 0.004
8 | NDUFA6 (UniProt P56556) | -0.037 | 0.003 | -0.122 | 0.021 | -0.039 | -0.068 | 0.006 | 0.044 | 0.034 | -0.039 | 0.097 | -0.035 | 0.05 | -0.383 (active) | 0.044 | 0.048 | -0.004 | 0.068 | 0.097 | 0.087
9 | NFATC2 (UniProt Q13469) | -0.128 | -0.166 | -0.199 | 0.118 | 0.007 | -0.14 | -0.047 | -0.382 (active) | 0.101 | 0.071 | 0.015 | 0.161 | -0.084 | 0.058 | 0.147 | -0.036 | 0.031 | -0.152 | -0.001 | -0.029
10 | MRPS18B (UniProt Q9Y676) | -0.038 | 0.082 | -0.059 | 0.125 | 0.007 | -0.016 | 0.065 | 0.225 | 0.034 | -0.027 | 0.011 | 0.065 | 0.035 | -0.205 | 0.069 | 0.024 | 0.078 | 0.018 | -0.005 | -0.106
11 | MSH3 (UniProt P20585) | -0.013 | -0.003 | -0.015 | 0.045 | -0.026 | 0.015 | 0.031 | -0.011 | 0.069 | -0.02 | -0.074 | 0.005 | 0.036 | -0.004 | 0.008 | 0.093 | 0.005 | 0 | 0.042 | -0.006
12 | NPM3 (UniProt O75607) | 0 | 0 | 0.032 | 0.031 | -0.06 | 0.001 | 0.155 | -0.042 | 0.034 | -0.04 | 0.123 | 0.116 | 0.104 | 0.258 | -0.205 | 0.006 | -0.011 | -0.069 | -0.003 | -0.025
13 | NIBAN1 (UniProt Q9BZQ8) | -0.051 | -0.086 | -0.037 | 0.004 | -0.013 | -0.111 | 0.08 | 0.013 | 0.144 | -0.017 | 0.055 | 0.028 | 0.028 | -0.007 | -0.052 | -0.043 | -0.032 | -0.062 | -0.015 | 0
14 | NCAPG (UniProt Q9BPX3) | -0.077 | -0.122 | -0.053 | 0.026 | 0.106 | -0.067 | 0.078 | -0.004 | 0.093 | -0.039 | 0.079 | -0.018 | 0.054 | -0.064 | 0.03 | 0.038 | 0.022 | -0.116 | 0 | 0.071
15 | NDUFAF6 (UniProt Q330K2) | -0.071 | -0.112 | -0.025 | -0.101 | 0.038 | -0.04 | -0.108 | -0.146 | 0.081 | 0.084 | 0.183 | -0.177 | -0.006 | 0.03 | -0.199 | -0.165 | -0.018 | 0.061 | -0.007 | 0
16 | OPA1 isoform 2 (UniProt O60313) | -0.072 | -0.005 | -0.047 | 0.054 | -0.047 | -0.024 | -0.001 | 0.064 | 0.056 | -0.047 | -0.01 | -0.118 | 0.035 | -0.105 | 0.002 | -0.249 (active) | -0.002 | 0.002 | 0.024 | -0.07
